Results published in PubChem BioAssay.
Active and inactive are the calls of the source.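 How the source made its calls, unless noted: active means fluorescence slope higher than the sample average by over 3 SD (cut at about -0.22 in these data, passing the limit was not always enough); inactive means the rest.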

Key:
[1] = inhibitors of TNFa-induced NFkB p65 translocation, primary screen, imaging, HUVEC, MLSMR starter and 10KST1 sets (AID 438;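 active means inhibition above 20% together with a positive visual image hit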;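 further: compound added about 3h40 before a 20 min TNFalpha stimulation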;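 on inhibition: signal is the nuclear over cytoplasmic p65 intensity ratio per well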); settings: HUVEC TNFa-induced p65 nuclear translocation; cell count: measured here: nuclei count (cytotoxicity indicator), at 2.08 µM; inhibition: at 2 µM, stronger effect = higher value, 0% TNFa-plus-vehicle, 100% no-TNFa wells
[2] = inhibitors of mutant huntingtin aggregation, primary screen, imaging, exon1htt(103Q)mCFP cells, high-content imaging (AID 483;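 active means visual image review flags a hit and inhibition of aggregation exceeds 20%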;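 further: compound exposure lasted 3 days before fixation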;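 on nuclei count: percent of the per-plate median nuclei count of sample wells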); settings: exon1htt(103Q)mCFP cell line, aggregate imaging, at 2 µM; inhibition of aggregation: stronger effect = higher value; nuclei count: measured here: cell count, toxicity
[3] = inhibitors of E-selectin induction by TNFa, primary screen, imaging, HUVEC, immunofluorescence, MLSMR starter and 10KST1 sets (AID 487;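 active means visually confirmed hit in the image check and inhibition above 20%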;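 on inhibition: signal is fraction of cell area covered by stained E-selectin grains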;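 on nuclei count: 100% = median nuclei count of all wells on the same plate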); settings: HUVEC TNFalpha-induced E-selectin immunofluorescence imaging, at 2 µM; inhibition: stronger effect = higher value; nuclei count: measured here: cell number, toxicity
[4] = biological target: Voltage-gated potassium channel subunit beta-2 (Rattus norvegicus) (UniProt P62483); assay: KvBeta enzyme negative modulators, primary screen, biochemical, NADPH fluorescence (AID 622); settings: recombinant KvBeta, 4-cyanobenzaldehyde reduction, at 10 µM, stronger effect = higher value;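 further: slope of raw intensity against log time taken from 70 to 1610 s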
Sequence of Voltage-gated potassium channel subunit beta-2 (Rattus norvegicus) (P62483 whole entry, looked up): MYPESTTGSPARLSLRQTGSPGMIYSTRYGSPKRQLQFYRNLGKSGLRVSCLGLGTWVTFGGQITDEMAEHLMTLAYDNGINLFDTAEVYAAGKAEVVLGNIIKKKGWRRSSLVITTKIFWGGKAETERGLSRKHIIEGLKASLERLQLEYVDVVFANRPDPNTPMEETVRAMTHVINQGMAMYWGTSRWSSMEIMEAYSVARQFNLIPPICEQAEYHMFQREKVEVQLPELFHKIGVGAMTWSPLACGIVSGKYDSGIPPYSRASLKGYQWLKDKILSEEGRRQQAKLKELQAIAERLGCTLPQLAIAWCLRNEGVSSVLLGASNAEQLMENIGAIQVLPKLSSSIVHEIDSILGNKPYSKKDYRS

[5] = biological target: Voltage-gated potassium channel subunit beta-2 (Rattus norvegicus) (UniProt P62483); assay: KvBeta positive modulators, primary screen, biochemical, NADPH fluorescence (AID 623;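 active means NADPH fluorescence slope more negative than the mean of all samples by about 3 SD, 99.7% confidence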;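 further: fluorescence intensity change per second fitted from 20 to 320 s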); settings: Recombinant KvBeta, NADPH fluorescence decrease slope, 10 min; at 10 µM; stronger effect = lower value
[6] = biological target: Alpha-2C adrenergic receptor (Homo sapiens) (UniProt P18825); assay: modulators of alpha2C/GIRK thallium flux, primary screen, cell-based, HEK293 alpha2C/GIRK1/2 (AID 624;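 active means fluorescence slope after compound addition differing from the mean of all screened samples at 99.7% confidence, in either direction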;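 further: slope of fluorescence ratio to pre-addition baseline per second over 15 to 24 s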); settings: thallium flux BTC fluorescence, at 10 µM, actives lie on both sides
Sequence of Alpha-2C adrenergic receptor (Homo sapiens) (P18825 whole entry, looked up): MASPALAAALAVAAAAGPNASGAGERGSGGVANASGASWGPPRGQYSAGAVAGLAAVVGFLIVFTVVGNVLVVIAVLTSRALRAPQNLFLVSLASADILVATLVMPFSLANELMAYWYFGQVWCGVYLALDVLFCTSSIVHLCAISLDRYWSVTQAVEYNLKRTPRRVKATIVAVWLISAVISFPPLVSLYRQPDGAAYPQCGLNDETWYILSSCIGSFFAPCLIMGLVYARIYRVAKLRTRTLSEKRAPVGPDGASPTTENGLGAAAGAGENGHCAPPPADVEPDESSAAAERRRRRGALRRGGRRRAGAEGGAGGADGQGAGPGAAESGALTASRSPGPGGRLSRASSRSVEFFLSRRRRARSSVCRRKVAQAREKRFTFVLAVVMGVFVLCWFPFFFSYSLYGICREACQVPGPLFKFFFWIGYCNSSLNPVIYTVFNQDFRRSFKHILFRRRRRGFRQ

[7] = inhibitors of Sendai virus-induced IRF3 signaling, primary screen, TLR/RLR signaling modifier project, cell-based, Sendai virus stimulus, luciferase, 10K MLSCN set (AID 602276;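 active means inhibition at or above 50% at 10 µM; inactive means inhibition below 50%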;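 further: firefly luciferase from ISG56 promoter only with Renilla not read in this screen; 0% = Sendai virus plus DMSO and 100% = medium plus DMSO without virus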); settings: HEK293 RL24 IRF3 luciferase reporter, at 10 µM, stronger effect = higher value
[8] = inhibitors of poly I:C-induced TLR3 signaling, primary screen, cell-based, poly I:C stimulus, luciferase, 10K MLSCN set (AID 602277;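 active means inhibition of the reporter signal at or above 50%; inactive means inhibition below 50%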); settings: HEK293-TLR3 RL24 IRF3 luciferase reporter, at 10 µM, stronger effect = higher value
[9] = DUSP6 inhibitors restoring Erk phosphorylation by chemical complementation, primary imaging in DUSP6-transfected HeLa (AID 609;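 active means compounds giving at least 50% inhibition in the cell-based MKP-3 phosphatase rescue imaging test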;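 on inhibition: phospho-Erk level distribution per well compared with pooled transfected vehicle control wells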); settings: HeLa MKP-3 transfected, phospho-Erk imaging KS statistic, at 10 µM, cells stimulated with TPA for 15 min
[10] = biological target: Dual specificity protein phosphatase 6 (Homo sapiens) (UniProt Q16828); assay: as above; settings: HeLa MKP-3 transfected, phospho-Erk imaging KS statistic; at 10 µM; stronger effect = higher value; cells stimulated with TPA for 15 min
Sequence of Dual specificity protein phosphatase 6 (Homo sapiens) (Q16828 whole entry, looked up): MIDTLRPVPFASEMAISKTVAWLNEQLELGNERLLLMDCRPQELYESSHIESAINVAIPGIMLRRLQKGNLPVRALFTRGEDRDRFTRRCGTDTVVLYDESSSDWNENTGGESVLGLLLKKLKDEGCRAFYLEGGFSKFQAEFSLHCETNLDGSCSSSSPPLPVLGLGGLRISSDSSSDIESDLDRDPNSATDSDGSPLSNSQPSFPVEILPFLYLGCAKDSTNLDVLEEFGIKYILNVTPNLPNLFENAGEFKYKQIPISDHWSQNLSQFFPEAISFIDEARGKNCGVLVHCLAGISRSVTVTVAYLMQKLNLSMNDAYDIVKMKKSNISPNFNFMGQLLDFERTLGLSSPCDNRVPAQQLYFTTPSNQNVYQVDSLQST

[11] = biological target: Muscarinic acetylcholine receptor M4 (Homo sapiens) (UniProt P08173); assay: compounds altering M4/GIRK thallium flux, either direction, primary screen, M4 allosteric agonist project, cell-based, HEK293 M4/GIRK, BTC-AM (AID 625;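 active means fluorescence slope after compound addition differing from the mean of all tested samples at 99.7% confidence, mostly higher but some lower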;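 further: thallium influx through GIRK channels coupled to M4 in HEK293 cells with BTC-AM dye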); settings: at 10 µM, actives lie on both sides
Sequence of Muscarinic acetylcholine receptor M4 (Homo sapiens) (P08173 whole entry, looked up): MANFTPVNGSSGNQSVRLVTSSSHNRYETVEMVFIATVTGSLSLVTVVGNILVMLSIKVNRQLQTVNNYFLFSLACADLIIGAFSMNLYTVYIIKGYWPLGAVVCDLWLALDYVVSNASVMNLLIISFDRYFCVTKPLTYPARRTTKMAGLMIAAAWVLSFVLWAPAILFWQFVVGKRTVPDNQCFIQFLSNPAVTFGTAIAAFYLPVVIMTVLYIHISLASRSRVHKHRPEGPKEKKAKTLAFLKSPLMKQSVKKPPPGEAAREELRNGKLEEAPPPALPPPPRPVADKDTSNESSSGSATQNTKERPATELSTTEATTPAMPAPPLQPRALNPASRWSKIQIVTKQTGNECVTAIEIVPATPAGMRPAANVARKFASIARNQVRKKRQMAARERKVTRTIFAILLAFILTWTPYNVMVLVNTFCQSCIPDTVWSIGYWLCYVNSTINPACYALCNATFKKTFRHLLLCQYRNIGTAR

[12] = inhibitors of larval lipid processing in zebrafish, primary screen, whole organism, PED6 fluorescence, gall bladder and intestine (AID 686;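 active means a full or partial loss of lipid-probe fluorescence in the fish gall bladder, intestine or both, judged by eye; inactive means no fluorescence loss, or compound toxic to the fish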;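 further: larvae 5 to 7 days old with five fish per well; signal comes from phospholipase A2 cleavage of quenched PED6 carried via bile; overnight exposure to compound and PED6 before scoring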); settings: Zebrafish larvae PED6 lipid processing, fluorescence scoring; screened at 20 µM (by protocol)
[13] = inhibitors of Chlamydomonas gravitaxis, primary screen, whole organism, Chlamydomonas reinhardtii, WT vs cilia-less mutant, absorbance, 96-well (AID 463189;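 active means inhibition at or above 50% relative to wild type and mutant plate controls; inactive means inhibition below 50%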;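 further: 0% = wild type cc124 cells in DMSO and 100% = ciliumless bld1 mutant cells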); settings: OD600 absorbance, 2 days, at 10 µM, stronger effect = higher value

Row | Structure (SMILES) | cell count [1] | inhibition [1] | inhibition of aggregation [2] | nuclei count [2] [%] | inhibition [3] | nuclei count [3] [%] | fluorescence slope [4] | NADPH fluorescence slope [5] | slope [6] | inhibition [7] | inhibition [8] | z-score ([9]; measured here: cell density z-score) | z-score ([9]; measured here: nuclear c-Myc green intensity z-score) | z-score ([9]; measured here: nuclear pErk red intensity z-score, stronger effect = higher value) | inhibition [10] | fluorescence slope [11] | outcome [12] | inhibition [13]
1 | CC1CCN(c2nc3c(c(=O)n(C)c(=O)n3C)n2Cc2ccccc2)CC1 | 666 | -3.5% (inactive) | -14.9% (inactive) | 83.4 | -81.5% (inactive) | 139 | -0.39 (inactive) | -6.1e-06 (inactive) | 0.00388 (inactive) | 12.3% (inactive) | 15.2% (inactive) | – | – | – | – | – | – | –
2 | Cc1nnc(SCC(=O)Nc2sc3c(c2C#N)CCCC3)[nH]c1=O | 368 | 2.8% (inactive) | -12.9% (inactive) | 114 | -31.8% (inactive) | 108 | -0.441 (inactive) | 1.2e-05 (inactive) | 0.00274 (inactive) | 8.57% (inactive) | 39.4% (inactive) | – | – | – | – | – | – | –
3 | Cc1ccc(NC(=O)c2cc(N3CCOCC3)nc3ccccc23)cc1 | 674 | -10.2% (inactive) | – | – | – | 174 | -0.393 (inactive) | -2.7e-05 (inactive) | – | – | – | 0.315 | 1.28 | 0.543 | -16.8% (inactive) | 0.00495 (inactive) | inactive | 19% (inactive)
4 | Cc1ccc(-c2noc(CCC(=O)N3CCN(c4cccc(C(F)(F)F)c4)CC3)n2)cc1 | 647 | 7.6% (inactive) | -10.2% (inactive) | 95.8 | -36.9% (inactive) | 111 | -0.391 (inactive) | -5.4e-05 (inactive) | 0.00562 (inactive) | 9.01% (inactive) | 6.71% (inactive) | – | – | – | – | – | – | –
5 | CC(=O)c1ccc(NS(=O)(=O)c2ccccc2)cc1 | 554 | -4.8% (inactive) | 0.4% (inactive) | 62.8 | -59.1% (inactive) | 92.5 | -0.467 (inactive) | 3.9e-05 (inactive) | 0.00323 (inactive) | -17.2% (inactive) | 7.05% (inactive) | – | – | – | – | – | – | –
6 | CCOC(=O)c1c(NC(=O)COC(=O)c2c(C)noc2C)sc2c1CCC2 | 231 | 7.8% (inactive) | 29.9% (inactive) | 103 | -101% (inactive) | 109 | -0.472 (inactive) | -1.1e-05 (inactive) | 0.0054 (inactive) | 14.6% (inactive) | 21.3% (inactive) | – | – | – | – | – | – | –
7 | COC(=O)Cc1c(C)c2ccc(OCC(=O)N3CCOCC3)cc2oc1=O | 439 | 15.7% (inactive) | 7.7% (inactive) | 113 | -28.7% (inactive) | 74.6 | -0.363 (inactive) | -1.5e-05 (inactive) | 0.00545 (inactive) | 17.8% (inactive) | 13.9% (inactive) | – | – | – | – | – | – | –
8 | Cn1c(=O)n(CC(=O)OCc2ccccc2)c(=O)c2c1nc1n2CCCN1C1CCCCC1 | 376 | 3.2% (inactive) | 0.2% (inactive) | 82.9 | 25.3% (inactive) | 92 | -0.479 (inactive) | -1.8e-05 (inactive) | 0.00618 (inactive) | -2.49% (inactive) | 17.2% (inactive) | – | – | – | – | – | – | –
